The values that follow come from PubChem BioAssay (NCATS).

Assay [1] in a line: qHTS for Inhibitors of Plasmodium falciparum (CP250) proliferation (AID 504320).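 Further: plate controls were DMSO vehicle for no effect and 0.29 µM artemisinin control for full effect.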 Summed up:
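Parasite growth measured as SYBR Green DNA fluorescence (ex 485, em 535 nm) after overnight lysis following 72 h culture at 37 °C, 0.3% parasitemia, 2.5% hematocrit. Values normalized against DMSO and 0.29 uM artemisinin controls, with plate-stack correction.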
(In general: qHTS replaces the single test concentration by a dilution series.)

Assay [2] concerns the target Atrial natriuretic peptide receptor 1 (Homo sapiens) (UniProt P16066). The assay is described as follows: Natriuretic polypeptide receptor (hNpr1) antagonism - Pilot CMLD screen (AID 1347052; calls by dose curve;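 further: HEK293 cells with hNpr1 stimulated by hNppA peptide at 0.1 nM; cGMP level read as GloSensor luciferase luminescence after agonist stimulation; series mostly up to about 9.2 µM; on the % scale 0 is the no-effect control and ±100 the full control effect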).
Assay [3] deals with Cytochrome P450 3A4 (Homo sapiens) (UniProt P08684). The assay can be described thus: qHTS Assay for Inhibitors and Substrates of Cytochrome P450 3A4 (AID 884). Further: potency means the concentration at half of the fitted maximal effect; nearly all actives have a fitted effect of over 50% in size. Summed up:
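Luminescent readout of luciferin produced by CYP3A4 (20 nM) dealkylation of Luciferin-PPXE, 25 uM (its KM). NADPH-driven reaction ran 60 min at RT after 10 min compound preincubation; data scaled to 57 uM ketoconazole as 100% inhibition.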

The nature of assay [4]: Confirmation and Secondary Assay for Modulators of Hemoglobin Beta Chain Splicing at IVS2 654 locus (AID 910).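 Further: HeLa cells stably carrying EGFP split by mutant beta-globin IVS2-654 intron; per-well total GFP intensity by laser scanning cytometry after 2-day treatment; % of control where 0% means no effect.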 Summed up: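 Readout: per-well total peak green fluorescence (488 nm ex, 500–520 nm em) from objects 5–250 µm, reflecting correct splicing of an EGFP-654 reporter. Compounds were applied for 2 days at 37 °C to overnight-plated HeLa EGFP-654 cells; controls were DMSO and 500 nM IVS2-654 PNA.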

The target of assay [5] is ATP-dependent DNA helicase Q1 (Homo sapiens) (UniProt P46063). The assay can be described thus: qHTS Validation Assay for Inhibitors of RecQ-Like Dna Helicase 1 (RECQ1) (AID 2353).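 Further: plate controls were DMSO vehicle for no effect and enzyme-free control for full effect.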 The method in brief:
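RECQ1T1 50 nM; forked duplex (20 bp + 30-nt ss tails) 200 nM, ATP 2 mM final; pH 8.0, 2 mM MgCl2, 2.5 ug/ml poly(dI-dC); 15 min compound preincubation; discontinuous kinetic read over 2 h at RT.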

Assay [6] concerns the target M-phase phosphoprotein 8 (Homo sapiens) (UniProt Q99549). The assay is described as follows: qHTS Validation Assay for Inhibitors for MPP8 Chromodomain Interactions with Methylated Histone Tails (AID 488949).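 Further: AlphaScreen signal from MPP8 chromodomain bound to biotinylated H3K9me3 peptide; top concentration of the series differs between compounds; on the % scale 0 is the no-effect control and ±100 the full control effect; nearly all actives have a fitted effect of over 55% in size.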 Summed up:
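AlphaScreen proximity signal from streptavidin donor and Ni-chelate acceptor beads (10 ug/mL each) reported binding of MPP8 to trimethyl-K9 H3(1-18) peptide, both at 50 nM. The complex formed 30 min before a 30 min compound exposure at room temperature, in PBS pH 7.4.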

Assay [7] addresses T1, Hexokinase-4 (Homo sapiens) + Glucokinase regulatory protein (Homo sapiens) (UniProt P35557+Q14397). The assay can be described thus: qHTS assay for inhibitors of recombinant human GCK-GKRP interaction: Diaphorase-coupled assay (AID 743205). Summed up: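 A kinetic fluorescence read (Ex 525/Em 590 nm, every minute for 30 minutes) tracked resorufin from a G6PDH-diaphorase coupled GCK reaction. It contained 10 nM GST-GCK, 10 nM FLAG-GKRP, 5 mM glucose, 0.4 mM ATP in Hepes pH 7.6. Normalized to with/without-enzyme DMSO controls.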

Assay [8] deals with T1, Hexokinase-4 (Homo sapiens) + Glucokinase regulatory protein (Homo sapiens). The assay is described as follows: qHTS assay for inhibitors of recombinant human GCK-GKRP interaction: ADP-Glo assay (AID 743206).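 Further: plate controls were DMSO plus enzyme for no effect and no enzyme for full effect.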 Summed up:
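Pin-transferred compounds meet a 15 nM GST-GCK/15 nM FLAG-GKRP/2 uM S6P mix (dispense concentrations). ATP is then added to 0.4 mM final with 5 mM glucose, and the reaction runs 60 min at room temperature. ADP is quantified luminescently.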

Assay [9] has as its target Parathyroid hormone/parathyroid hormone-related peptide receptor (Homo sapiens) (UniProt Q03431). The assay is described as follows: qHTS for PTHR1 Agonists: Optimization Screen against the NCGC LOPAC library (AID 1347079).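 Further: GloSensor cAMP luminescence in HEK-293 GP2 cells expressing human PTHR1 with IBMX; 0% is about no effect.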 The method in brief:
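HEK-293 GP2 cells, PTHR1 + GloSensor cAMP; 3000 cells/well, o/n. Luciferin + IBMX 0.5mM each (stock), 1 hr 37C. Cpd titration, 1 hr 37C. Lum after 15 min RT. Ctrl M-PTH(1-15) top 10uM.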

The target in assay [10] is N-terminal Xaa-Pro-Lys N-methyltransferase 1 (Homo sapiens) (UniProt Q9BV86). The assay is described as follows: qHTS Assay for Inhibitors of N-terminal methyltransferase 1 (NTMT1): LOPAC validation of the NTMT1 SAHH-coupled ThioGlo3 Assay (AID 1347143).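 Further: SAH from peptide methylation measured as thiol fluorescence via SAHH coupling and ThioGlo3; on the % scale 0 is the no-effect control and ±100 the full control effect; nearly all actives have a fitted effect of over 70% in size.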 Summed up:
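NTMT1 125nM + cpds (various conc.), 1 min RT; add SAM 100uM/SAHH 10uM/ThioGlo3 15uM (addition mix). SAHH-coupled thiol detection, Ex340/Em450, t0 and 30 min RT; signal normalized to background. LOPAC 1280-cpd pilot.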

In assay [11] the test system is Zika virus NS2B-NS3 protease (unlinked). The assay is described as follows: Optimization of GU AMC qHTS for Zika virus inhibitors: Unlinked NS2B-NS3 protease assay (AID 1347151).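 Further: series mostly up to about 52 µM; 0% = no-inhibitor control and -100% = no-enzyme control; nearly all actives have a fitted effect of over 80% in size.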 The method in brief:
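Fluorescence gain (340/450 nm) over 15 min at room temperature, ~20% conversion, gave percent inhibition fitted to a 4-parameter Hill equation; enzyme was unlinked NS2B-NS3 (25 nM final), pH 8.0 Tris buffer.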

For assay [12], the system named is Zika virus NS2B-NS3 protease. The assay can be described thus: Primary screen GU AMC qHTS for Zika virus inhibitors (AID 1347154).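 Further: 0% = no-inhibitor control and -100% = no-enzyme control; nearly all actives have a fitted effect of over 70% in size.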 The method in brief:
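Fluorogenic AMC-substrate cleavage by noncovalent NS2B-NS3 protease complex (25 nM, pH 8.0 Tris buffer with Tween 20) followed for 15 minutes at room temperature (~20% conversion). Percent inhibition from ex340/em450 signal change, fitted by 4-parameter Hill equation.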

In assay [13] the test system is Zika virus NS2B-NS3 protease (unlinked complex). The assay is described as follows: Primary screen GU Rhodamine qHTS for Zika virus inhibitors: Unlinked NS2B-NS3 protease assay (AID 1347159). Further: on the % scale 0 is the no-effect control and ±100 the full control effect; nearly all actives have a fitted effect of over 60% in size. The method in brief:
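Enzyme 25 nM in Tris-HCl pH 8.0 + 0.01% Tween 20; compounds up to 114 microM, 15 min RT dark; + Rhod110 substrate 1.5 microM; read t0 and 15 min; delta fluorescence → % inhibition → 4-parameter Hill fit.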

Assay [14] has as its system Zika virus NS2B-NS3 protease (linked construct). The assay can be described thus: Primary screen NINDS Rhodamine qHTS for Zika virus inhibitors (AID 1347160). Further: on the % scale 0 is the no-effect control and ±100 the full control effect; nearly all actives have a fitted effect of over 55% in size. Summed up: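 Enzyme (25 nM, linked NS2B-NS3) was preincubated 15 min with compound in 10 mM Tris-HCl pH 8.0, 0.01% Tween 20. Rhodamine110 substrate (1.5 microM) was then added and fluorescence read at start and after 15 min.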

In assay [15] the target is Lysine-specific demethylase 5B (Homo sapiens) (UniProt Q9UGL1). The assay can be described thus: Optimization screen for KDM5B Histone Demethylases FDH coupled qHTS against the LOPAC library (AID 1347166). Further: 0% is about no effect. Summed up:
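KDM5BDeltaAP (200nM final) in 50mM HEPES pH 7.5, 0.01% Tween-20 was preincubated with compound for 10 min at room temperature. A substrate mix of 12.5uM H3K4Me3, 25uM a-ketoglutarate, ascorbate, Fe2+, NAD+ and formaldehyde dehydrogenase was then added. NADH fluorescence (340/450 nm) was read initially and after 30 min.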

Assay [16] can be described thus: qHTS for inhibitors of adenylyl cyclases using a fission yeast platform: a pilot screen against the NCATS LOPAC library (AID 1347410).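 Further: plate controls were DMSO vehicle for no effect and DPI positive control for full effect.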 Summed up: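 GFP from fbp1-GFP reporter, read by Acumen laser cytometry, indicates AC inhibition in fission yeast expressing AC9, GNAS and PDE4D2. Cells grown 18 h in the dark at 30C with compounds, final up to 57 uM.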
Assay [17] addresses Single-stranded DNA cytosine deaminase (Homo sapiens) (UniProt Q9GZX7). The assay is described as follows: Validation qHTS assay for inhibitors of Activation Induced Cytidine Deaminase (AID): AID signal (AID 1347429). Further: on the % scale 0 is the no-effect control and ±100 the full control effect. The method in brief: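 Compounds (final up to 114 uM) preincubated with AID plus UDG; 250 nM DJC20/DJC23 substrate mix (4x stock) added, 4 hr at room temperature, then NaOH, 30 min. Read 1 fluorescence at 540 nm excitation, 590 nm emission.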

A short description of assay [18]: Primary qHTS for inhibitors of La Crosse Virus (LACV) - induced cell death in SH-SY5Y cells (AID 1508616).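 Further: top concentration of the series differs between compounds; 0% = infected DMSO wells and 100% = uninfected DMSO wells; higher means more rescue of cells from virus-induced death.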 Summed up: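 Rescue of virus-induced death was read as ATPLite luminescence after 6 days at 37C, scaled between DMSO wells with LACV and without virus. Cells were SH-SY5Y, 6000/well, infected at 0.01 MOI after compound addition.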
The target of a further assay is Papain (Carica papaya) (UniProt P00784). The assay can be described thus: Primary qHTS assay for inhibitors of the protease papain (AID 1645873).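 Further: papain turnover of Z-FR-AMC read as the AMC fluorescence gain over 10 min; series mostly up to about 50 µM; on the % scale 0 is the no-effect control and ±100 the full control effect.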
Assay [19] addresses Rap guanine nucleotide exchange factor 4 (Homo sapiens) (UniProt Q8WZA2). The assay can be described thus: Confirmatory qHTS for antagonist of cAMP-regulated guanine nucleotide exchange factor 4 (EPAC2) (AID 1645885). Further: potency means the concentration at half of the fitted maximal effect; nearly all actives have a fitted effect of over 25% in size.
Assay [20] addresses Glutathione peroxidase 1 (Homo sapiens) (UniProt P07203). The assay is described as follows: Primary qHTS Assay for Inhibitors of Recombinant Selenoprotein Glutathione Peroxidase 1 (GPX1) (AID 1845191). Further: nearly all actives have a fitted effect of over 65% in size. Summed up: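 NADPH consumption tracked by fluorescence at 340/450 nm between t=0 and t=15 min, room temperature. Final mix: 10 nM GPX1, 100 nM glutathione reductase, 1 mM GSH, 0.5 mM NADPH, 0.5 mM cumene hydroperoxide, 0.01% BSA; 30 min compound–enzyme preincubation.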

Assay [21] addresses Phospholipid hydroperoxide glutathione peroxidase GPX4 (Homo sapiens) (UniProt P36969). The assay is described as follows: Primary qHTS Assay for Inhibitors of Recombinant Selenoprotein Glutathione Peroxidase 4 (GPX4) (AID 1845192). Further: series mostly up to about 50 µM; on the % scale 0 is the no-effect control and ±100 the full control effect; nearly all actives have a fitted effect of over 65% in size. The following applies: outcome: dose series up to 50 µM unless noted. The method in brief: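 NADPH consumption followed by fluorescence at 340/450 nm, t=0 and after 15 min at room temperature. Reaction started with cumene hydroperoxide (0.5 mM final) after 30 min compound–GPX4 preincubation; final 200 nM GPX4, 100 nM GR, 1 mM GSH, 0.5 mM NADPH.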

Assay [22] has as its target Luciferin 4-monooxygenase (Photinus pyralis) (UniProt P08659). The assay can be described thus: Primary firefly luciferase (FLuc) qHTS assay for identification of artifact compounds. (AID 1845220). Further: nearly all actives have a fitted effect of over 60% in size. The method in brief: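 FLuc 10 nM; luciferin 10 uM; ATP 10 uM; Tris-acetate pH 7.6, Mg-acetate 10 mM; 15 min RT preincubation; 5 min reaction; luminescence.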
A short description of assay [23]: Primary fluorescence-based thiol-reactive (MSTI) qHTS assay for identification of artifact compounds. (AID 1845221).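 Further: series mostly up to about 54 µM; thiol-reactive compounds lower the probe fluorescence signal; nearly all actives have a fitted effect of over 65% in size.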 Summed up:
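Compounds were incubated 1 h at room temperature in the dark with the MSTI probe (4 uM) in PBS pH 7.4, 2% DMSO. Signals were normalized between Acetyl-MSTI and MSTI.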

Assay [24] is described as follows: Primary redox qHTS assay for identification of artifact compounds. (AID 1845223).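 Further: 0% = DMSO and 100% = reference compound.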 Summed up: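 Redox-cycling detection via DTT (250 uM final) oxidation coupled to Amplex Red (25 uM)/HRP (250 mU/mL) in HBSS. 15 min preincubation plus 30 min after DTT, room temperature. Ex/Em 525/598 nm; 4-parameter Hill fit against DMSO and 10 uM DA3003.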
Assay [25] in a line: qHTS drug screen for cell cycle checkpoint inhibitors in PARPi-resistant BRCA-mutant ovarian cancer cell lines. (AID 1963452; calls by dose curve). The following applies: PEO1/OlaR viability, CellTiter-Glo luminescence, 96 h, stronger effect = lower value. The method in brief:
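PEO1, PEO4 and PEO1/OlaR ovarian cancer cells, 600 per well, exposed 96 h at 37C to a dilution series. Viability read by CellTiter-Glo luminescence, normalized to DMSO and empty wells; activity summarized as Z-AUC.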

Records with an inconclusive call do not appear. Calls of active or inactive are those of the source. Unless noted, the call rests on the fitted dose curve; in most records, active means well fitted curve in the direction sought with a large enough effect; inconclusive means small, poorly fitted or top-dose-only effect, or another doubt; inactive means no such curve, though single readings can be large; an effect the other way counts as inactive or inconclusive.

Atrial natriuretic peptide receptor 1 (Homo sapiens), sequence (P16066 whole entry, looked up): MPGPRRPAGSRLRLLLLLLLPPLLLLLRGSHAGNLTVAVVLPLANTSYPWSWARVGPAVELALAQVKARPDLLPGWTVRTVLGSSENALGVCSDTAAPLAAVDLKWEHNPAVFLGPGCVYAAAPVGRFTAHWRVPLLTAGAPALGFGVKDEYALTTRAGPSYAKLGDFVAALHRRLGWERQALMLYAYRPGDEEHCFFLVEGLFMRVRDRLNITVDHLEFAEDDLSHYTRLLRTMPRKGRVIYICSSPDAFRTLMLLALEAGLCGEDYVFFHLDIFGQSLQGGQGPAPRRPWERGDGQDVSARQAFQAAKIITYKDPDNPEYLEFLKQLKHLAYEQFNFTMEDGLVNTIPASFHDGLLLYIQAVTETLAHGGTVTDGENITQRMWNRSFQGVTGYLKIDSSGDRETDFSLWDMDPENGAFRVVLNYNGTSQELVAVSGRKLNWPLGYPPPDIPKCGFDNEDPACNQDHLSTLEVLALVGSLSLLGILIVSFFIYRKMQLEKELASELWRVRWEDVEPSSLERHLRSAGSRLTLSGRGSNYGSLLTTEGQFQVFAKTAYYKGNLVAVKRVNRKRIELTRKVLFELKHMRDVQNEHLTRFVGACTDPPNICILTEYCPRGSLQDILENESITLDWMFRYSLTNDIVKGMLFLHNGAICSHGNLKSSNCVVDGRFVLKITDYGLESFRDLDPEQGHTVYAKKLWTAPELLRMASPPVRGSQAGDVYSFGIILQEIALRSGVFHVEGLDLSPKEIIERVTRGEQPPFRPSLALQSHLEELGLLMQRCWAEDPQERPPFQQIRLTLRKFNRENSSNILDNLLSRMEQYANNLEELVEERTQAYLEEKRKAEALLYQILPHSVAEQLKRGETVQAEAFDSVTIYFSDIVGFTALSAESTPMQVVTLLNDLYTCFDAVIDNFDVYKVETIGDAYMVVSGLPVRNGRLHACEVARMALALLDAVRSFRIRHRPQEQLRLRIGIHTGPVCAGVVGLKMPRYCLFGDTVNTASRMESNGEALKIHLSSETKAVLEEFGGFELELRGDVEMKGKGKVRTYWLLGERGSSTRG
Phospholipid hydroperoxide glutathione peroxidase GPX4 (Homo sapiens), sequence (P36969 whole entry, looked up): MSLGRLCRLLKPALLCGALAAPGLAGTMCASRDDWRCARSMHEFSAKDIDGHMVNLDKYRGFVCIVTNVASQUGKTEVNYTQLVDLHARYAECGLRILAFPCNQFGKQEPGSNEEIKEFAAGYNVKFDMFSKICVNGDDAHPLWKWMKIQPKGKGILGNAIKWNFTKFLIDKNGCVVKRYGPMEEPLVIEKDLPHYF
Glutathione peroxidase 1 (Homo sapiens), sequence (P07203 whole entry, looked up): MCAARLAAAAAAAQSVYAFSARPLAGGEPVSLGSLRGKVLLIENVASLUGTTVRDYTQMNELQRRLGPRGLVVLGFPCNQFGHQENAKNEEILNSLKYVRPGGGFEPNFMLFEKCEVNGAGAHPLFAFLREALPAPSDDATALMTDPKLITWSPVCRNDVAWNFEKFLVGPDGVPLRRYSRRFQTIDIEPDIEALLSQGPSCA
M-phase phosphoprotein 8 (Homo sapiens), sequence (Q99549 whole entry, looked up): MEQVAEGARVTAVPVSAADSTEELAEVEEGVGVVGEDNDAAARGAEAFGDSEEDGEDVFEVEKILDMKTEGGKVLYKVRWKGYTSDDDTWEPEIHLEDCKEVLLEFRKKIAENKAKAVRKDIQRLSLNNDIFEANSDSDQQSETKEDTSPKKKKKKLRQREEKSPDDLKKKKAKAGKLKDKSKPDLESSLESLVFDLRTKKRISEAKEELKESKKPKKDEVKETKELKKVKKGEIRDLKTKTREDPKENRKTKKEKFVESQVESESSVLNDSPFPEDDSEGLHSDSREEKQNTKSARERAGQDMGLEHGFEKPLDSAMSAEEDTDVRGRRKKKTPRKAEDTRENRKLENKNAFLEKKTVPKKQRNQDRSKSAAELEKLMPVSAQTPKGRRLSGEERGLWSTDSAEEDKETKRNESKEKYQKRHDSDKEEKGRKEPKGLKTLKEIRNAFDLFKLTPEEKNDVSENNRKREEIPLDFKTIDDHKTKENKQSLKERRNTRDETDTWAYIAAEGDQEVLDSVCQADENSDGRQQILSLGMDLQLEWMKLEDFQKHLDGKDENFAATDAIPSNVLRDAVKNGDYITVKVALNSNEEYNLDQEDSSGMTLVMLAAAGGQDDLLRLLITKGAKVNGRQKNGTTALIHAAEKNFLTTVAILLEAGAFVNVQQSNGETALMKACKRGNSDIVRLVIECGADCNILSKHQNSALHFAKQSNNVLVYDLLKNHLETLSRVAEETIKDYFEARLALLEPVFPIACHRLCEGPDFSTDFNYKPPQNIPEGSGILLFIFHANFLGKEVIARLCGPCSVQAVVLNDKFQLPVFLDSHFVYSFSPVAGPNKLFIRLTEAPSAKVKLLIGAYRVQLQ
T1 sequence (P35557 whole entry, looked up): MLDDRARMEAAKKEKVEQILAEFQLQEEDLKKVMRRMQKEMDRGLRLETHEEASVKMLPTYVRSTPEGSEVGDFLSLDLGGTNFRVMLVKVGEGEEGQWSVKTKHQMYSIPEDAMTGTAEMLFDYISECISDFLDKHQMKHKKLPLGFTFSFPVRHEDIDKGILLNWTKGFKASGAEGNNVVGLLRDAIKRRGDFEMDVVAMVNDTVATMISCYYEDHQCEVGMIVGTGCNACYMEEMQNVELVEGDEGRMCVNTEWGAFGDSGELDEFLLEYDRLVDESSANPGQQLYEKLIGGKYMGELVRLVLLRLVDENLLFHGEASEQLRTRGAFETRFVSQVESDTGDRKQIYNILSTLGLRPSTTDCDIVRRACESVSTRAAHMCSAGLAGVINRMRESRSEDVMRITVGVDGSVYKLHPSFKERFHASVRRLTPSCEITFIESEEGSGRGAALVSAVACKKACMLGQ
T1 sequence (Q14397 whole entry, looked up): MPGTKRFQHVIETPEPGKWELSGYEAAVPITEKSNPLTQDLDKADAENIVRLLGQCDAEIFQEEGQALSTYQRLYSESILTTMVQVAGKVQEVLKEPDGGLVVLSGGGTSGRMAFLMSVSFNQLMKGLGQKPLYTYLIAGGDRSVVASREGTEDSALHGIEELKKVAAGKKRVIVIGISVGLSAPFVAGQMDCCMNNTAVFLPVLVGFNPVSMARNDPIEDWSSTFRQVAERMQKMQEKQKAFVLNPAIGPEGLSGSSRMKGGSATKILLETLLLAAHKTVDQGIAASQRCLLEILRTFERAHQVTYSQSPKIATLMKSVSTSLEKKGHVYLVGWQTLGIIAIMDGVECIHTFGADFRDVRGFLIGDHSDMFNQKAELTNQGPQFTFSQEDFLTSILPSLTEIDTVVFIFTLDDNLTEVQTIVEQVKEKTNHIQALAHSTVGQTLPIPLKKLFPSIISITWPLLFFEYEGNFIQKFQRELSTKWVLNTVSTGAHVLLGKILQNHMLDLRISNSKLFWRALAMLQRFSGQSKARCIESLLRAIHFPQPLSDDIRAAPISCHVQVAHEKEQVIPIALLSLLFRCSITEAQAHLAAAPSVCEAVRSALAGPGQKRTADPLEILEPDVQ
Cytochrome P450 3A4 (Homo sapiens), sequence (P08684 whole entry, looked up): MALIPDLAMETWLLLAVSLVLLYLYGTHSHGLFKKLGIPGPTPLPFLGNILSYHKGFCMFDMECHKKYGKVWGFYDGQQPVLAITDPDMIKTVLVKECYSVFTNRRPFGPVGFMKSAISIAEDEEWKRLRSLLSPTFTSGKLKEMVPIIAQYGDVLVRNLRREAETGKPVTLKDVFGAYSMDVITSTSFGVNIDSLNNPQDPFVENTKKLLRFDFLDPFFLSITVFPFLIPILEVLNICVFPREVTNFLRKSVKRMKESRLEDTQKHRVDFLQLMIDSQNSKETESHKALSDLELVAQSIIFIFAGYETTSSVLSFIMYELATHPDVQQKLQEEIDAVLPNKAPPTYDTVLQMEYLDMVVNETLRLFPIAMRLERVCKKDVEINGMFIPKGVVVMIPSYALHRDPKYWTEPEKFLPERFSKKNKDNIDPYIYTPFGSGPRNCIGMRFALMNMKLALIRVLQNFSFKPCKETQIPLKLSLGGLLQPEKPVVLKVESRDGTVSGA
ATP-dependent DNA helicase Q1 (Homo sapiens), sequence (P46063 whole entry, looked up): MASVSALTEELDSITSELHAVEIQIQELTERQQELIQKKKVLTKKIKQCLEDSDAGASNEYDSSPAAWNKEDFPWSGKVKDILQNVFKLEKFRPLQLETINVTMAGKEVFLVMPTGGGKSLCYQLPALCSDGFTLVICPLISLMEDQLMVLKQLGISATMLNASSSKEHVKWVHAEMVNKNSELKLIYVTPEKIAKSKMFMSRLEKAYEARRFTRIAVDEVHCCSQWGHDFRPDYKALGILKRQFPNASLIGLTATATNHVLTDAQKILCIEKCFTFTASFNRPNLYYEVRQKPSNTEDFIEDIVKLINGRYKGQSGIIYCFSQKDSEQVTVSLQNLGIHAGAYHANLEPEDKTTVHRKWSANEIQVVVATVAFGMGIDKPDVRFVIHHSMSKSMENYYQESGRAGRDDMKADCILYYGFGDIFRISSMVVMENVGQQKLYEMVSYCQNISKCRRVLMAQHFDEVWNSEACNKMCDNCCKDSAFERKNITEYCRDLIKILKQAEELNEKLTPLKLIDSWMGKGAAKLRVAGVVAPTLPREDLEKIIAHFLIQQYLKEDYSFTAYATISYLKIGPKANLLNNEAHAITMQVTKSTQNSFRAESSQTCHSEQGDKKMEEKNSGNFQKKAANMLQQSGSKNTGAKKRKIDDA
Single-stranded DNA cytosine deaminase (Homo sapiens), sequence (Q9GZX7 whole entry, looked up): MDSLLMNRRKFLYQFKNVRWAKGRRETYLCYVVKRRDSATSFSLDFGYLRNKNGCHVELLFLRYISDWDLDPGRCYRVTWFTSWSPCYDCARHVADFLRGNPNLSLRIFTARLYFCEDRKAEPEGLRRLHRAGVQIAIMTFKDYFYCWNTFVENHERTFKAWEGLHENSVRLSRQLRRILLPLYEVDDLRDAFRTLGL
N-terminal Xaa-Pro-Lys N-methyltransferase 1 (Homo sapiens), sequence (Q9BV86 whole entry, looked up): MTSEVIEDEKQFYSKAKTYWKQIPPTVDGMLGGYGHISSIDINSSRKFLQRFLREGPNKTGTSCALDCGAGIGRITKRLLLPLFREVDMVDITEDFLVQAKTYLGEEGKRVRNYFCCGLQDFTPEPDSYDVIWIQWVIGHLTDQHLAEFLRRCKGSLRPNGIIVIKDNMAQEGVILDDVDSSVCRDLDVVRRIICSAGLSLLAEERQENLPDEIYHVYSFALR

As for `CCOC(=O)CN1C(=O)[C@]2(OC[C@@H]3Cc4ccccc4[C@H]3C=C2C)c2ccccc21`, the Potency entry in assay [1] and in assay [2] was “inactive” each time.
`COc1ccc([C@]23Cc4ccccc4[C@H](O2)C2=C(CC(C)(C)CC2=O)O3)cc1`: the Potency entry in assay [1] and in assay [2] was “inactive” each time.
`CCCNC(=O)OC[C@H]1O[C@H](CCON=Cc2ccc(C(=O)N3[C@H](C(=O)OC)CC[C@H](C)[C@@H]3c3ccc(C)cc3)cc2)C=C[C@H]1Oc1ccc(OC)cc1`: the Potency result in assay [1] and in assay [2] was “inactive” each time.
With `Cc1ccc(C=CC2=C[C@]3(C)C[C@]2(C)[C@H](c2ccc(C)cc2)CC3=O)cc1`, the Potency result in [1] and in assay [2] was “inactive” in each case.
With `C[C@@H]1C(c2ccccc2)=CC(=O)c2nc3ccccc3cc2[C@@H]1C(=O)N1CCCC1`, the Potency result in assay [1] and in [2] was “inactive” each time.
Take `CCCCCCC#Cc1cc(OC)c(OC)cc1C(N1CC(C)c2ccccc21)N1CC(C)c2ccccc21` (centres undefined): in [3], the Potency is 3.16 µM (active). Also, the Potency entry in assay [2] was “inactive”.
On to `O=C1N(CC2CC2)c2cccc(Br)c2[C@@]12O[C@H](COc1ccccc1)CC1=CCCC12` (some centres undefined), for which the Potency result in [1] and in [2] was “inactive” each time.
For the compound `C/C=C/CC(C)C(O)C1C(=O)NC(CC)C(=O)N(C)CC(=O)N(C)C(CC(C)C)C(=O)NC(C(C)C)C(=O)N(C)C(CC(C)C)C(=O)NC(C)C(=O)NC(C)C(=O)N(C)C(CC(C)C)C(=O)N(C)C(CC(C)C)C(=O)N(C)C(C(C)C)C(=O)N1C` (centres undefined), the outcome in assay [4], in assay [7], in [8], in [9], in assay [15] and in assay [16] was inactive. For the same compound, the call in assay [18] was inactive. The Potency entry in assay [5], in [6], in assay [10], in assay [11], in assay [12] and in assay [13] was “inactive” each time. The Potency result (in assay [14]; in assay [17]; with Papain (Carica papaya); in assay [20]; in assay [21]; in assay [22]) was “inactive” each time. Moreover, the Potency result in assay [23] and in assay [24] was “inactive” in each case. In addition, in assay [19], the Potency is 7.84 µM (active). The Z-AUC is -0.474 (inactive) in assay [25], 0.643 in [25] (measured here: PEO1 parental Z-AUC) and 0.0499 in [25] (measured here: PEO4 Z-AUC).
